Dicer inh: inhibitors of human Dicer processing of pre-microRNA; Q9UPY3; cat-ELCCA pre-miR-21 Dicer processing, chemiluminescence; stronger effect = higher value; z-score at 25 µM; hit rate 6% among 47,000; in the data active = z-score above about 3, passing the limit was not always enough;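 also: higher signal means more uncleaved substrate so more Dicer inhibition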
A number is an active result; - = inactive. The full list was thinned out, with hits kept by preference.

SMILES | Dicer inh
CCOC(=O)c1c(NC(=O)c2cccs2)sc2c1CCCC2 | -
O=C(NNc1c(Cl)cncc1Cl)NC(=O)c1ccccc1Cl | -
CCC(C)C(NS(=O)(=O)c1cccc2nsnc12)C(=O)O (stereo not given) | -
CC1=C(C(=O)OCC2CCCO2)C(c2cccc(O)c2)C2=C(CC(c3cccs3)CC2=O)N1 (stereo not given) | -
O=C(O)c1cc2c(s1)-c1cc(Cl)ccc1SC2 | -
CCOC(=O)c1c(NC(=O)CN2CC(C)OC(C)C2)sc(C)c1C (stereo not given) | -
O=S(=O)(c1ccc2ccccc2c1)N1CCN(Cc2cc(Br)ccc2O)CC1 | 4.11
NC(=S)COc1ccccc1Cl | -
COc1ccc(C2=NN3C(C2)c2cc(Br)ccc2OC3c2ccncc2)cc1 (stereo not given) | 8.2
O=C(/C=C/c1ccccc1)Nc1cccnc1Oc1ccc(F)cc1F | -
C#CCN1C(=O)C(O)(CC(=O)c2c(C)cc(C)cc2C)c2ccccc21 (stereo not given) | 4.29
O=C1CC(c2ccsc2)c2c(-c3ccccc3)nn(-c3ccccc3)c2N1 (stereo not given) | -
S=C(Nc1ccc(Cl)c(Cl)c1)N1CCCCCC1 | -
O=c1[nH]nc(-c2ccccc2)c2ccccc12 | -
O=C(CC1(O)C(=O)Nc2ccccc21)c1ccc(Br)cc1 (stereo not given) | -
Cc1cc(Cl)cc(C)c1OCCn1ccnc1 | -
O=C(NC1CCN(Cc2ccccc2)CC1)C1CCN(c2nccc(C(F)(F)F)n2)CC1 | -
NN/C(=N\S(=O)(=O)c1ccc(-n2nc(C(F)(F)F)cc2-c2cccs2)cc1)N1CCCC1 | -
CS/C(=N\S(=O)(=O)c1ccccc1)N1CCCCC1 | -
Cc1cc(C)c(C(=O)O)c(CC(C)(C)C(=O)O)c1 | -
Clc1ccc(Cn2c(-c3cncs3)nc3ccccc32)cc1 | -
O=C(O)CSCC(=O)NCc1csc2ccc(Cl)cc12 | -
COC(=O)c1cc(=O)n(-c2ccccc2C(F)(F)F)[nH]1 | 3.2
COC(=O)CNC(=O)Cn1cnc2c1c(=O)n(C)c(=O)n2C | -
COc1nc2c(c(-c3ccc(Cl)cc3Cl)c1C#N)CCc1ccccc1-2 | 3.1
SMILES | Dicer inh
CN(C)CCN1C(=O)C(=O)/C(=C(/O)c2ccc(S(=O)(=O)N(C)C)cc2)C1c1ccccc1F (stereo not given) | -
Cc1c2c(n3c(nc4ccccc43)c1C#N)N(Cc1cccnc1)CC2 | -
O=C(Cc1ccccc1)N(c1ccc2oc(=O)sc2c1)S(=O)(=O)c1ccccc1 | 5.4
COC(=O)c1sc(N2C(=O)C(O)=C(C(=O)c3cccs3)C2c2ccc(C)cc2)nc1C (stereo not given) | -
Cn1c2c(c(=O)n(C)c1=O)CN(CCc1ccc(Cl)c(Cl)c1)CN2 | -
CCCCC(=O)N1C2=C(C(=O)c3ccccc32)C(c2ccc(Cl)cc2)c2c1n(C)c(=O)n(C)c2=O (stereo not given) | -
CCCC1=C(C(=O)OCC)C(c2ccc(O)cc2)n2c(nc3ccccc32)N1 (stereo not given) | 3.6
COc1cccc(C2C(C(=O)OC(C)C)=C(C)NC3=C2C(=O)CC(c2ccccc2)C3)c1OC (stereo not given) | 7.6
CCOc1ccc(C(=O)Cn2c(C)[n+](C)c3ccccc32)cc1 | -
Cc1ccc(C(=O)CC2(O)C(=O)N(Cc3ccccc3C)c3ccc(Cl)cc32)o1 (stereo not given) | -
N#Cc1cc(NC(=O)C(=O)O)c(Cl)c(NC(=O)C(=O)O)c1 | -
S=C(NCC1CCCC1NC(=S)NC1CC2C=CC1C2)NC1CC2C=CC1C2 (stereo not given) | -
CCn1cc(C(CC(=O)O)C(=O)O)c2ccccc21 (stereo not given) | -
CCCN1C(=O)C(O)(CC(=O)c2c(C)n[nH]c2C)c2cc(Br)ccc21 (stereo not given) | 3.23
OC1(c2ccc(Cl)cc2)CCN(Cc2cn[nH]c2-c2ccc(F)cc2)CC1 | -
Cc1cccc2c(=O)c(C(=O)O)c[nH]c12 | -
CCOc1ccc(C2C(C(=O)OCCOC)=C(C)NC3=C2C(=O)CCC3)cc1OC (stereo not given) | -
CC(=O)N1CCc2cc(NC(=S)NCCSC(C)(C)C)ccc21 | -
O=C1CSCN1c1ccc(C(F)(F)F)cc1 | -
OC1CC(c2ccccc2)NC2(CCCCC2)C1 (stereo not given) | -
O=C(c1cnn2c(C(F)F)cc(-c3ccccc3)nc12)N1CCN(c2ncccn2)CC1 | -
CC1=C(C(=O)Nc2ccc(Br)cn2)C(c2ccc(C)cc2)C2=C(CC(C)(C)CC2=O)N1 (stereo not given) | -
OC1(c2ccc(Cl)cc2)CCN(Cc2cn[nH]c2-c2ccccc2)CC1 | -
O=C(CSc1nc2c(c(C(F)(F)F)n1)CCc1ccccc1-2)NCCN1CCOCC1 | -
CCOc1cc(C(Nc2cc(C)ccn2)c2ccc3cccnc3c2O)ccc1OC (stereo not given) | -
SMILES | Dicer inh
Cc1ccc2cccc(NS(=O)(=O)c3ccccc3)c2n1 | -
CN(NC1OC(=O)c2ccccc21)c1ccccc1[N+](=O)[O-] (stereo not given) | 3.21
O=c1cc(Nc2cccc(C(F)(F)F)c2)nc[nH]1 | -
COc1ccc(/C(O)=C2\C(=O)C(=O)N(CCN(C)C)C2c2ccccc2F)cc1 (stereo not given) | 3.35
C=CCn1c(=O)c(C(=O)Nc2cccc(O)c2)c(O)c2ccccc21 | 11
CCOC(=O)N1CCCN=C1NNc1cc(F)ccc1F | -
O=c1cc(C(F)(F)F)[nH]n1-c1ccccc1 | -
CSc1ccc(C2C3=C(CCCC3=O)Nc3ccccc3N2C(C)=O)cc1 (stereo not given) | -
NNC(=S)NCCc1ccc(Cl)cc1 | 4.5
O=C(CN1C(=O)c2ccccc2S1(=O)=O)NC1CC1 | -
CC1CCc2cc(F)ccc2N1C(=O)Nc1ccccc1 (stereo not given) | -
CC1(C)CC(=O)C2=C(C1)Nc1ncnn1C2c1cccc(O)c1 (stereo not given) | -
CCCC(=O)N(c1ccc2oc(=O)sc2c1)S(=O)(=O)c1ccc(Br)cc1 | -
COc1ccc(CN2CCN(Cc3ccc4c(c3)OCO4)CC2)cc1 | -
Cc1oc2ccc(NS(=O)(=O)c3ccccc3)cc2c1C(=O)O | 3.44
CN(C)/C=C/C(=O)c1ccc(C#Cc2ccccc2)cc1 | -
O=C(O)c1sccc1Br | -
COC(=O)c1ccc(OCC(O)Cn2c[n+](C)c3cc(C)c(C)cc32)cc1 (stereo not given) | -
CCOC(=O)c1c(C)n(S(C)(=O)=O)c2ccc(N(C(=O)c3cccs3)S(C)(=O)=O)cc12 | -
COc1cccc(/C=N/NC(=O)C2CCCN(C(=S)NNC3CC4C=CC3C4)CC2)c1O (stereo not given) | 3.7
Cc1nc(C)c(Oc2ccc(Cl)cc2Cl)c(NCc2ccccc2)n1 | -
C=CCn1c(N)cc(=O)nc1SCC(=O)Nc1ccccc1 | -
CC(Sc1ccc(C(F)(F)F)cc1[N+](=O)[O-])C(=O)O (stereo not given) | -
CC(C)C(=O)N(c1ccc2oc(=O)sc2c1)S(=O)(=O)c1cccs1 | -
COc1ccc(C2(CNS(=O)(=O)c3ccccc3)CCCC2)cc1OC | 5.9
O=C(C1COc2ccccc2O1)N1CCCC1 (stereo not given) | -

Bioassay records as filed in PubChem.
